From PubChem BioAssay AID1159580 (chemical genetic matrix, 2015)
Values joined by “and” are separate entries in the source; they are usually repeats but may differ in a detail not shown here. Equal entries are not always repeated. The whole screen tested about 5,500 compounds, of which about 2,000 (36%) were called active. Inconclusive results (about 18%) are left out. Cut-off read from the data, not from the text of the source: active = normalized growth mostly below about 0.91 (no sharp cut-off); inconclusive = no clear call, values can overlap the other calls; inactive = mostly above about 0.92. The list shows a part of the results.

Test: chemical genetic growth profiling, strain panel (AID 1159580);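 note: tested at 20 µM; growth read once vehicle control cultures reached saturation at 30 °C; 1 = growth at the plate median or of vehicle wells; lower values mean less growth of the strain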
Details: S. cerevisiae deletion strains, growth OD

Measured: normalized growth

CCOC(=O)c1c(C)cc(O)cc1O
active: locus YAL030W, strain snc1, stronger effect = lower value 0.928 | locus YBR009C, strain hhf1, stronger effect = lower value 0.896 | locus YBR231C, strain swc5, stronger effect = lower value 0.897 | locus YCL011C, strain gbp2, stronger effect = lower value 0.891 | locus YDL134C, strain PPH21, stronger effect = lower value 0.874 | locus YDL185W, strain tfp1, stronger effect = lower value 0.896 | locus YDL192W, strain arf1, stronger effect = lower value 0.896 | locus YDR001C, strain nth1, stronger effect = lower value 0.909 | locus YDR101C, strain arx1, stronger effect = lower value 0.915 | locus YDR318W, strain mcm21, stronger effect = lower value 0.893 | locus YDR388W, stronger effect = lower value 0.916 | locus YDR502C, strain sam2, stronger effect = lower value 0.844 | locus YER015W, strain faa2, stronger effect = lower value 0.924 | locus YER110C, stronger effect = lower value 0.882 | locus YER155C, strain BEM2 (second series), stronger effect = lower value 0.857 | locus YGL078C, strain dbp3, stronger effect = lower value 0.912 | locus YGL086W, strain mad1, stronger effect = lower value 0.883 | locus YGL240W, strain doc1, stronger effect = lower value 0.887 | locus YGL248W, strain PDE1, stronger effect = lower value 0.877 | locus YGR135W, strain pre9, stronger effect = lower value 0.823 | locus YHR027C, strain rpn1, stronger effect = lower value 0.917 | locus YHR079C, strain IRE1 (second series), stronger effect = lower value 0.919 | locus YHR094C, strain hxt1, stronger effect = lower value 0.919 | locus YHR142W, strain chs7, stronger effect = lower value 0.866 | locus YHR200W, strain rpn10, stronger effect = lower value 0.864 | locus YIR030C, strain dcg1, stronger effect = lower value 0.913 | locus YJL095W, strain BCK1 (second series), stronger effect = lower value 0.917 | locus YJL164C, strain tpk1, stronger effect = lower value 0.903 | locus YJL168C, strain set2, stronger effect = lower value 0.931 | locus YKL068W, stronger effect = lower value 0.928 | locus YKL085W, strain MDH1 (second series), stronger effect = lower value 0.912 | locus YKL085W, strain MDH1, stronger effect = lower value 0.912 | locus YKR001C, strain vps1, stronger effect = lower value 0.732 | locus YLL041C, strain sdh2, stronger effect = lower value 0.917 | locus YLR039C, strain RIC1, stronger effect = lower value 0.604 | locus YLR258W, strain gsy2, stronger effect = lower value 0.906 | locus YLR262C, strain YPT6, stronger effect = lower value 0.556 | locus YLR330W, strain CHS5, stronger effect = lower value 0.876 | locus YLR370C, strain arc18, stronger effect = lower value 0.895 | locus YLR371W, strain rom2, stronger effect = lower value 0.767 | locus YLR418C, strain cdc73, stronger effect = lower value 0.758 | locus YML016C, strain PPZ1, stronger effect = lower value 0.888 | locus YML032C, strain rad52, stronger effect = lower value 0.897 | locus YML124C, strain tub3, stronger effect = lower value 0.911 | locus YMR078C, strain ctf18, stronger effect = lower value 0.881 | locus YMR223W, strain ubp8, stronger effect = lower value 0.898 | locus YNL233W, strain BNI4, stronger effect = lower value 0.788 | locus YNL248C, strain rpa49, stronger effect = lower value 0.872 | locus YNL250W, strain rad50, stronger effect = lower value 0.862 | locus YNL271C, strain bni1, stronger effect = lower value 0.906 | locus YNL307C, strain MCK1, stronger effect = lower value 0.846 | locus YOL147C, strain pex11, stronger effect = lower value 0.912 | locus YOR001W, strain rrp6, stronger effect = lower value 0.89 | locus YOR069W, strain VPS5, stronger effect = lower value 0.924 | locus YOR106W, strain vam3, stronger effect = lower value 0.855 | locus YOR144C, strain elg1, stronger effect = lower value 0.913 | locus YOR265W, strain rbl2, stronger effect = lower value 0.913 | locus YOR270C, strain vph1, stronger effect = lower value 0.721 | locus YOR316C, strain cot1, stronger effect = lower value 0.917 | locus YPL078C, strain atp4, stronger effect = lower value 0.887 | locus YPR119W, strain clb2, stronger effect = lower value 0.904 | locus YPR141C, strain kar3, stronger effect = lower value 0.901 | locus YPR163C, strain tif3, stronger effect = lower value 0.908 | locus YPR167C, strain met16, stronger effect = lower value 0.891 | strain wtn01, stronger effect = lower value 0.892
0.787 (active) and 0.917 (inactive): locus YJL095W, strain BCK1, stronger effect = lower value
inactive: locus YAL021C, strain ccr4, stronger effect = lower value 0.924 | locus YAL026C, strain drs2, stronger effect = lower value 0.946 | locus YBL061C, strain skt5, stronger effect = lower value 0.94 | locus YBR021W, strain FUR4, stronger effect = lower value 1.01 | locus YBR023C, strain chs3, stronger effect = lower value 0.922 | locus YBR171W, strain sec66, stronger effect = lower value 0.904 | locus YBR229C, strain ROT2, stronger effect = lower value 0.941 | locus YBR279W, strain paf1, stronger effect = lower value 0.947 | locus YCL016C, strain dcc1, stronger effect = lower value 0.921 | locus YCL029C, strain bik1, stronger effect = lower value 0.92 | locus YCL069W, strain vba3, stronger effect = lower value 0.939 | locus YCR088W, strain abp1, stronger effect = lower value 0.934 | locus YDL005C, strain med2, stronger effect = lower value 0.921 | locus YDL035C, strain GPR1, stronger effect = lower value 0.973 | locus YDL040C, strain nat1, stronger effect = lower value 0.94 | locus YDL074C, strain BRE1, stronger effect = lower value 0.923 | locus YDL101C, strain DUN1, stronger effect = lower value 0.917 | locus YDR069C, strain doa4, stronger effect = lower value 0.916 | locus YDR137W, strain rgp1, stronger effect = lower value 0.905 | locus YDR159W, strain sac3, stronger effect = lower value 0.887 | locus YDR162C, strain NBP2, stronger effect = lower value 0.87 | locus YDR195W, strain ref2 0.981 | locus YDR297W, strain sur2, stronger effect = lower value 0.93 | locus YDR334W, strain swr1, stronger effect = lower value 0.922 | locus YDR335W, strain msn5, stronger effect = lower value 0.935 | locus YDR392W, strain spt3, stronger effect = lower value 0.831 | locus YEL003W, strain gim4, stronger effect = lower value 0.947 | locus YEL037C, strain rad23, stronger effect = lower value 0.937 | locus YEL061C, strain CIN8 (second series), stronger effect = lower value 0.937 | locus YER016W, strain bim1, stronger effect = lower value 0.946 | locus YER111C, strain swi4, stronger effect = lower value 0.937 | locus YER155C, strain BEM2, stronger effect = lower value 0.927 | locus YER167W, strain BCK2, stronger effect = lower value 0.941 | locus YFR010W, strain ubp6, stronger effect = lower value 0.92 | locus YGL167C, strain pmr1, stronger effect = lower value 0.922 | locus YGL173C, strain kem1, stronger effect = lower value 0.928 | locus YGL227W, strain vid30, stronger effect = lower value 0.937 | locus YGL253W, strain hxk2, stronger effect = lower value 0.918 | locus YGR252W, strain gcn5, stronger effect = lower value 0.937 | locus YHR013C, strain ard1, stronger effect = lower value 0.941 | locus YHR030C, strain SLT2, stronger effect = lower value 0.93 | locus YHR079C, strain IRE1, stronger effect = lower value 0.918 | locus YHR129C, strain ARP1, stronger effect = lower value 0.924 | locus YIL066C, strain RNR3, stronger effect = lower value 0.951 | locus YIL073C, strain SPO22, stronger effect = lower value 0.888 | locus YIL125W, strain kgd1, stronger effect = lower value 0.945 | locus YJL092W, strain hpr5, stronger effect = lower value 0.923 | locus YJL115W, strain asf1, stronger effect = lower value 0.939 | locus YJL129C, strain trk1, stronger effect = lower value 0.929 | locus YJL134W, strain LCB3, stronger effect = lower value 0.931 | locus YJL154C, strain vps35, stronger effect = lower value 0.922 | locus YJL166W, strain qcr8, stronger effect = lower value 0.908 | locus YJL187C, strain SWE1 (second series), stronger effect = lower value 0.878 | locus YJL187C, strain SWE1, stronger effect = lower value 0.931 | locus YJR043C, strain POL32, stronger effect = lower value 0.965 | locus YJR066W, strain TOR1, stronger effect = lower value 0.853 | locus YKL009W, strain mrt4, stronger effect = lower value 0.924 | locus YKL160W, strain elf1, stronger effect = lower value 0.911 | locus YKR026C, strain gcn3, stronger effect = lower value 0.929 | locus YKR091W, strain srl3, stronger effect = lower value 0.942 | locus YLL001W, strain dnm1, stronger effect = lower value 0.919 | locus YLL026W, stronger effect = lower value 0.935 | locus YLR027C, strain aat2, stronger effect = lower value 0.93 | locus YLR058C, strain SHM2, stronger effect = lower value 0.906 | locus YLR102C, strain apc9, stronger effect = lower value 0.941 | locus YLR113W, strain HOG1, stronger effect = lower value 0.925 | locus YLR221C, strain rsa3, stronger effect = lower value 0.931 | locus YLR262C, strain YPT6 (second series), stronger effect = lower value 0.857 | locus YLR268W, strain sec22, stronger effect = lower value 0.964 | locus YLR320W, strain mms22, stronger effect = lower value 0.916 | locus YLR342W, strain FKS1, stronger effect = lower value 0.941 | locus YLR357W, strain rsc2, stronger effect = lower value 0.909 | locus YLR384C, strain iki3, stronger effect = lower value 0.937 | locus YML120C, strain ndi1, stronger effect = lower value 0.926 | locus YMR058W, strain fet3, stronger effect = lower value 0.914 | locus YMR125W, strain sto1, stronger effect = lower value 0.907 | locus YMR129W, stronger effect = lower value 0.949 | locus YMR205C, strain PFK2, stronger effect = lower value 0.91 | locus YMR231W, strain pep5, stronger effect = lower value 0.984 | locus YMR307W, strain GAS1, stronger effect = lower value 1.06 | locus YNL067W, strain RPL9B, stronger effect = lower value 0.899 | locus YNL071W, strain lat1, stronger effect = lower value 0.926 | locus YNL128W, strain TEP1, stronger effect = lower value 0.933 | locus YNL153C, strain GIM3, stronger effect = lower value 0.9 | locus YNL183C, strain NPR1, stronger effect = lower value 0.869 | locus YNL209W, strain ssb2, stronger effect = lower value 0.97 | locus YNL298W, strain CLA4, stronger effect = lower value 0.953 | locus YNL322C, strain KRE1 (second series), stronger effect = lower value 0.935 | locus YNR049C, strain mso1, stronger effect = lower value 0.92 | locus YNR052C, strain pop2, stronger effect = lower value 0.949 | locus YOL006C, strain TOP1, stronger effect = lower value 0.578 | locus YOL012C, strain htz1 1.06 | locus YOR061W, strain CKA2, stronger effect = lower value 0.957 | locus YOR070C, strain gyp1, stronger effect = lower value 0.951 | locus YOR080W, strain dia2, stronger effect = lower value 0.942 | locus YOR083W, strain WHI5, stronger effect = lower value 0.89 | locus YOR136W, strain idh2, stronger effect = lower value 0.928 | locus YOR184W, strain ser1, stronger effect = lower value 0.915 | locus YOR231W, strain MKK1, stronger effect = lower value 0.905 | locus YOR290C, strain snf2, stronger effect = lower value 0.88 | locus YPL051W, strain arl3, stronger effect = lower value 0.956 | locus YPL055C, strain LGE1, stronger effect = lower value 0.922 | locus YPL106C, strain sse1, stronger effect = lower value 0.88 | locus YPL240C, strain hsp82, stronger effect = lower value 0.952 | locus YPL256C, strain CLN2, stronger effect = lower value 0.839
